# Assay results as given in the supplement of paper PMC6555819.
# System: PPARg:RXRa 270nM:90nM, anti-RXR (NR concentration 270 nM, RXRa partner concentration 90 nM)
# Assay: PBM binding z-score (relative to random genomic background probes); higher = stronger binding; sequences stand for … in GC…GCGATTGACAGCGTAGAATGAAGG
# Procedure, shortened: (§1)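 For binding z-scores, the reference was random background probes on custom Agilent 4×180K protein-binding microarrays. These arrays were incubated 1 h with ligand-free nuclear receptor dimers in PBS pH 7.4, 2% milk, 0.02% Triton X-100, 1 mM DTT, 0.2 mg/mL BSA and 0.4 mg/ml salmon testes DNA. Fluorescence was scanned after antibody detection of each partner (one per run) and regression-normalized.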
row,Sequence,PBM binding z-score
1,TCTTGTAGATCACGCAGGTTAAGAAAGCCTGAGT,1.37
2,TCTAGCAGGCCAGAAGGTCACTCAAGAGGTACGG,2.86
3,TTACCAAGGTGAAATGTCGTTGATGCACGCCTTG,3.4
4,CCTTACGGGTCACTTCAGGTTATAGCATCGGAGT,3.7
5,CCTATCAGGCCAGGGTCACTCAAGCATTTCGCTT,1.93
6,AGAATGAGGTTAAGATCAGGTAAACAGAATACAT,2.31
7,AGAATGACGTTACCAAAGATCAGGGAAACGCTTG,0.125
8,ATCGAAAGGTCGAAGATGAGTATACCCACCCGAA,2.37
9,TCGAGTAGGTTAGGGGCATTAAGAATGGCGTCGA,2.13
10,TAGCCTAGGTCATTCAGGGGCCAGTATCGAAAGC,2.11
11,CCAGACAGGTGAGAAGGTAACGCAGCCTCGATTA,0.998
12,CCTCGGAGGACAGAAGGTCAGAGCTGTCCGCTTT,0.708
13,CGAACTAGGTCATTGATAGGACAGTGAATAGTAA,5.99
14,GATACAGTGTCAGCTAGAGGCCAGAGTATGGAAA,-0.349
15,GATACACGGTCAGCTAGAGGCCAGAGTATGGAAA,-0.323
16,GCAGACAGGTGAAACGCGGGTAACTCAGGGTGGC,-0.106
17,GCTTGTTGATCAAGGTTAAGAAAGACTAAGCTAA,0.401
18,ATATGTAGGTTATCGGGTCCTTCAGTTTGCGCAT,4.43
19,CCTACTGGGCCATCATGTCATTGATATCAACGTT,2.01
20,ATCGGAAGGTCGTGAGGTGAGTATACAGAAAGGC,1.63

row,Sequence,PBM binding z-score
1,TTACCAAGGTGAGCTAAGGTCGTTGATCCAACTC,1.42
2,CCTGCTAGGCCAATGGTCAGCTAAAGCAGCTCGC,2.33
3,CGTTCAAGGTCAATGCTAGGTCAGTGAAAGCATT,5.15
4,ATCGAAAGGTCGAAGGTGGGTATACCCACCCGAA,3.99
5,CGTCCAAGGTCAAGGTTAGTGAAAGAGACTCGAA,5.18
6,TCATATTGGTAAAAGGTGAAAGTCGGTGTGGTAA,5.67
7,GATACAGGGTTAGCTAGAGGCCAGAGTATGGAAA,0.0848
8,CGAACTAGCTCATCCAGGACAGTGAATACATTGA,-0.572
9,CGTCCAAGGTCAAGGTCAGCGAAAGAGACTCGAA,6.42
10,CCTACTGGGCCAGGGTCATTGATCAGTCAAAGCA,3.68
11,AGAATGAGGTAATTAAGATCAGGGAATTGCGGTC,0.141
12,CGTCAAAGTGCAACTAAGGTAACGTAAAGCACGC,0.685
13,TAGCCTAGGTCATTGGGCCGGTATAGTACGCATC,2.72
14,TCATATAGGTAAAGGTTAAAGTCGAACGATATGA,5.57
15,TCTTGTAGATCAACAGGAGGTTAAGGAAGATCGA,1.22
16,AATTACGGGTCAACGAGGTTATAGCACGCGTATA,6.19
17,CTCGAAAGGTCGTGCACAGGTGAGTATACCAAAC,4.58
18,TCTCGGACGACACGAAGGTCAGAGCTTTCCAGAG,1.77
19,ACTAGCAGGCCAAGGTTGGGTCACTCAAACAAAG,1.19
20,TTACCAAGGTGTAAGGTCGTTGATGCACGCCTTG,4.03

# System: PPARg:RXRa 30nM:10nM, anti-RXR (NR concentration 30 nM, RXRa partner concentration 10 nM)
# Assay: as above
# Procedure, shortened: as §1
row,Sequence,PBM binding z-score
1,TCTTGTAGATCACGCAGGTTAAGAAAGCCTGAGT,2.72
2,TCTAGCAGGCCAGAAGGTCACTCAAGAGGTACGG,2.27
3,TTACCAAGGTGAAATGTCGTTGATGCACGCCTTG,1.94
4,CCTTACGGGTCACTTCAGGTTATAGCATCGGAGT,1.22
5,CCTATCAGGCCAGGGTCACTCAAGCATTTCGCTT,-0.162
6,AGAATGAGGTTAAGATCAGGTAAACAGAATACAT,0.859
7,AGAATGACGTTACCAAAGATCAGGGAAACGCTTG,0.189
8,ATCGAAAGGTCGAAGATGAGTATACCCACCCGAA,1.04
9,TCGAGTAGGTTAGGGGCATTAAGAATGGCGTCGA,1.32
10,TAGCCTAGGTCATTCAGGGGCCAGTATCGAAAGC,0.0848
11,CCAGACAGGTGAGAAGGTAACGCAGCCTCGATTA,-0.268
12,CCTCGGAGGACAGAAGGTCAGAGCTGTCCGCTTT,-0.69
13,CGAACTAGGTCATTGATAGGACAGTGAATAGTAA,3.25
14,GATACAGTGTCAGCTAGAGGCCAGAGTATGGAAA,-0.273
15,GATACACGGTCAGCTAGAGGCCAGAGTATGGAAA,-0.383
16,GCAGACAGGTGAAACGCGGGTAACTCAGGGTGGC,-0.712
17,GCTTGTTGATCAAGGTTAAGAAAGACTAAGCTAA,-0.0921
18,ATATGTAGGTTATCGGGTCCTTCAGTTTGCGCAT,1.77
19,CCTACTGGGCCATCATGTCATTGATATCAACGTT,0.718
20,ATCGGAAGGTCGTGAGGTGAGTATACAGAAAGGC,0.466

row,Sequence,PBM binding z-score
1,TTACCAAGGTGAGCTAAGGTCGTTGATCCAACTC,0.431
2,CCTGCTAGGCCAATGGTCAGCTAAAGCAGCTCGC,0.142
3,CGTTCAAGGTCAATGCTAGGTCAGTGAAAGCATT,1.88
4,ATCGAAAGGTCGAAGGTGGGTATACCCACCCGAA,1.28
5,CGTCCAAGGTCAAGGTTAGTGAAAGAGACTCGAA,2.08
6,TCATATTGGTAAAAGGTGAAAGTCGGTGTGGTAA,5.38
7,GATACAGGGTTAGCTAGAGGCCAGAGTATGGAAA,-0.37
8,CGAACTAGCTCATCCAGGACAGTGAATACATTGA,0.105
9,CGTCCAAGGTCAAGGTCAGCGAAAGAGACTCGAA,3.23
10,CCTACTGGGCCAGGGTCATTGATCAGTCAAAGCA,0.898
11,AGAATGAGGTAATTAAGATCAGGGAATTGCGGTC,-0.00971
12,CGTCAAAGTGCAACTAAGGTAACGTAAAGCACGC,0.0299
13,TAGCCTAGGTCATTGGGCCGGTATAGTACGCATC,0.313
14,TCATATAGGTAAAGGTTAAAGTCGAACGATATGA,5.06
15,TCTTGTAGATCAACAGGAGGTTAAGGAAGATCGA,2.48
16,AATTACGGGTCAACGAGGTTATAGCACGCGTATA,2.81
17,CTCGAAAGGTCGTGCACAGGTGAGTATACCAAAC,1.66
18,TCTCGGACGACACGAAGGTCAGAGCTTTCCAGAG,2.37
19,ACTAGCAGGCCAAGGTTGGGTCACTCAAACAAAG,-0.515
20,TTACCAAGGTGTAAGGTCGTTGATGCACGCCTTG,1.99
